# Results published in PubChem BioAssay (NCI).
# About 83,000 compounds went through this panel and 20% of them were active in at least one assay; those are over-represented in the sample as a whole.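 Cells were grown in 96-well plates and exposed to the test compound at a single concentration for 48 hours; results are reported as percent growth, with values below 10 considered active.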 A number with no mark means an inactive call. Activity calls are given as the source filed them.
# Test system: HL-60(TB) leukemia
# Experiment: NCI-60 one-dose screen, 48 h (100 = growth as untreated, 0 = no growth, -100 = all killed)
# Details: 10 µM unless noted
row,SMILES,growth
1,CS(=O)(=O)Nc1cc(-c2ccc3ncnc(Nc4ccc5c(cnn5Cc5ccccc5F)c4)c3c2)cnc1Cl,22.7%
2,COc1ccc(C(=O)/C=C/c2sc(Cl)nc2Cl)cc1,32.3%
3,COc1cccc(CCC(=O)c2cc3c(N)c(C(=O)Nc4ccccc4)sc3nc2C)c1,6.59% (active)
4,CCCCCCCCCCCCCCCCCCNC(=O)[C@H]1CSC(c2ccc(OC)c(F)c2)N1 (stereo partly drawn),-60.3% (active)
5,CN1CCN(Cc2ccc(NC(=O)c3nc4ccc5[nH]ncc5c4c4c3CCCC4)cc2C(F)(F)F)CC1,-57.4% (active)
6,C=C1C(=O)O[C@H]2[C@H]1CC/C(COC(=O)NCc1[nH]nc3ccccc13)=C\CC[C@@]1(C)O[C@@H]21,-51% (active)
7,Cc1nn(-c2ccccc2)c2c1N=c1s/c(=C\c3ccc(C(F)(F)F)cc3)c(=O)n1CN2,91.2%
8,COc1ccc(Cn2cc3c(c2-c2cc(OC)c(OC)c(OC)c2)CCc2cnoc2-3)cc1[N+](=O)[O-],11%
9,Cc1cc(C)c2nc(Nc3nc(C)c(C)c(=O)[nH]3)nc(C)c2c1,-10.2% (active)
10,Nc1cc(C(=O)O)cc(C(=O)O)c1,90.2%
11,O=C(/C=C/c1ccc(Cl)cc1)c1cccc(OCCCOc2cccc(C(=O)/C=C/c3ccc(Cl)cc3)c2)c1,96.2%
12,O=C(/C=C/c1cccc(Cl)c1)c1ccc(Nc2nc(Nc3ccc(F)cc3)nc(Nc3ccc(Cl)cc3)n2)cc1,52.8%
13,COc1ccc(-c2nc3sccn3c2-c2cc(-c3cc(OC)c(OC)c(OC)c3)on2)cc1,23.5%
